{"source": "PubChem BioAssay (NCI)", "note": "Compounds without any hit were thinned out: in the full panel of roughly 83,000, 20% have a hit.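 Growth was measured after 48 h exposure to one concentration of compound in 96-well plates. Values under 10 count as active.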 Values without a mark were called inactive. The source made the active and inactive calls.", "data": [{"test_system": "HCT-116 colon", "experiment": "NCI-60 one-dose screen, 48 h (100 = growth as untreated, 0 = no growth, -100 = all killed)", "settings": "10 µM unless noted", "values": [{"smiles": "O=C(Nc1ccc(C(=O)Nc2ccc(C3=NCCCN3)cc2)cc1)Nc1ccc(C2=NCCCN2)cc1", "growth": "63.9%"}, {"smiles": "CC(C)C1CCC(C)C(C2(C#N)C(N)=NC(N)=C2C#N)C1=O", "note": "(stereo not drawn)", "growth": "99.2%"}, {"smiles": "O=C(/C=C/c1ccc2c(c1)OCO2)c1c(O)c2ccccc2oc1=O", "growth": "86.9%"}, {"smiles": "CCNC(=O)C#Cc1ccc2c(C(=Nc3ccc(CN(C)C)cc3)c3ccccc3)c(O)[nH]c2c1", "growth": "-16.2% (active)"}, {"smiles": "CNS(=O)(=O)Nc1nccc(Cc2c(C)c3ccc(Oc4ncccn4)cc3oc2=O)c1F", "growth": "19.2%"}, {"smiles": "C[C@@H](NC(=O)c1ncnc(N)c1Cl)c1ncc(C(=O)Nc2cc(C(F)(F)F)c(Cl)cn2)s1", "growth": "25.3%"}, {"smiles": "COc1ccc(Nc2ncccc2NC(=O)c2cn(Cc3cccc(Oc4ccccc4)c3)nn2)cc1", "growth": "92.4%"}, {"smiles": "COc1ccc(OC)c(NC2=C(SCCc3ccccc3)C(=O)c3ccccc3C2=O)c1", "growth": "72.3%"}, {"smiles": "O=C(O)c1ccc2c(c1)nc(Nc1cccc(Cl)c1)c1ccncc12", "growth": "3.79% (active)"}, {"smiles": "Cc1nc(Nc2n[nH]c3c2CN(C(=O)N[C@H](CN(C)C)c2ccccc2)C3(C)C)c2sccc2n1", "growth": "-9.97% (active)"}, {"smiles": "NC1(C(=O)N[C@@H](CCO)c2ccc(Cl)cc2)CCN(c2ncnc3[nH]ccc23)CC1", "growth": "45.7%"}, {"smiles": "COC[C@@H](C)n1c(C2CCOCC2)nc2c1C1C=C(OC)C(c3c(C)noc3C)=CC1N=C2", "note": "(stereo partly drawn)", "growth": "53.4%"}, {"smiles": "N#CC1(C#N)C(c2cccs2)NC(c2cccs2)C1(C#N)C#N", "note": "(stereo not drawn)", "growth": "97.6%"}]}]}
